Experimental data published in PubChem BioAssay AID1159580 (chemical genetic matrix, 2015).
“And” between values parts separate entries of the source, which are not always exact repeats. Equal values may be shown once. The whole screen tested about 5,500 compounds, of which about 2,000 (36%) were called active. Roughly 18% stayed inconclusive and do not appear here. Rule as the data show it: active = normalized growth mostly below about 0.91 (no sharp cut-off); inconclusive = no clear call, values can overlap the other calls; inactive = mostly above about 0.92. The list shows a part of the results.

Assay: chemical genetic growth profiling, strain panel (AID 1159580);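 also: tested at 20 µM; growth read once vehicle control cultures reached saturation at 30 °C; 1 = growth at the plate median or of vehicle wells; lower values mean less growth of the strain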
Details: S. cerevisiae deletion strains, growth OD

Measured: normalized growth

CC(=O)O[C@@H]1CC2C(C)(CC[C@H](O)C2(C)C)C2CC[C@]3(C)C(=CC(=O)O[C@H]3c3ccoc3)C21C (stereo not given in full)
inactive: locus YAL013W, strain DEP1, stronger effect = lower value 0.999 | locus YAL021C, strain ccr4, stronger effect = lower value 0.995 | locus YAL026C, strain drs2, stronger effect = lower value 1 | locus YAL030W, strain snc1, stronger effect = lower value 0.998 | locus YBL061C, strain skt5, stronger effect = lower value 1.02 | locus YBR009C, strain hhf1, stronger effect = lower value 1.02 | locus YBR021W, strain FUR4, stronger effect = lower value 0.868 | locus YBR023C, strain chs3, stronger effect = lower value 1 | locus YBR171W, strain sec66, stronger effect = lower value 1 | locus YBR229C, strain ROT2, stronger effect = lower value 1 | locus YBR231C, strain swc5, stronger effect = lower value 1 | locus YBR279W, strain paf1, stronger effect = lower value 1 | locus YCL011C, strain gbp2, stronger effect = lower value 0.995 | locus YCL016C, strain dcc1, stronger effect = lower value 1 | locus YCL029C, strain bik1, stronger effect = lower value 0.999 | locus YCL061C, strain MRC1, stronger effect = lower value 0.999 | locus YCL069W, strain vba3, stronger effect = lower value 1.02 | locus YCR088W, strain abp1, stronger effect = lower value 1 | locus YDL005C, strain med2, stronger effect = lower value 0.986 | locus YDL035C, strain GPR1, stronger effect = lower value 1.02 | locus YDL040C, strain nat1, stronger effect = lower value 1 | locus YDL074C, strain BRE1, stronger effect = lower value 1.02 | locus YDL101C, strain DUN1, stronger effect = lower value 1 | locus YDL134C, strain PPH21, stronger effect = lower value 0.984 | locus YDL185W, strain tfp1, stronger effect = lower value 1 | locus YDL192W, strain arf1, stronger effect = lower value 1 | locus YDR001C, strain nth1, stronger effect = lower value 1 | locus YDR069C, strain doa4, stronger effect = lower value 1.02 | locus YDR101C, strain arx1, stronger effect = lower value 0.994 | locus YDR137W, strain rgp1, stronger effect = lower value 0.988 | locus YDR150W, strain NUM1, stronger effect = lower value 1.01 | locus YDR159W, strain sac3, stronger effect = lower value 1.01 | locus YDR162C, strain NBP2, stronger effect = lower value 1 | locus YDR195W, strain ref2 0.992 | locus YDR297W, strain sur2, stronger effect = lower value 1 | locus YDR318W, strain mcm21, stronger effect = lower value 0.993 | locus YDR334W, strain swr1, stronger effect = lower value 1 | locus YDR335W, strain msn5, stronger effect = lower value 1.02 | locus YDR388W, stronger effect = lower value 0.996 | locus YDR392W, strain spt3, stronger effect = lower value 0.952 | locus YDR502C, strain sam2, stronger effect = lower value 0.975 | locus YEL003W, strain gim4, stronger effect = lower value 1.02 | locus YEL037C, strain rad23, stronger effect = lower value 1.01 | locus YEL061C, strain CIN8 (second series), stronger effect = lower value 1.01 | locus YEL061C, strain CIN8, stronger effect = lower value 1 | locus YER015W, strain faa2, stronger effect = lower value 1 | locus YER016W, strain bim1, stronger effect = lower value 0.99 | locus YER110C, stronger effect = lower value 0.987 | locus YER111C, strain swi4, stronger effect = lower value 0.998 | locus YER155C, strain BEM2 (second series), stronger effect = lower value 1 | locus YER155C, strain BEM2, stronger effect = lower value 0.993 | locus YER167W, strain BCK2, stronger effect = lower value 1.01 | locus YFR010W, strain ubp6, stronger effect = lower value 1.01 | locus YGL078C, strain dbp3, stronger effect = lower value 0.993 | locus YGL086W, strain mad1, stronger effect = lower value 0.996 | locus YGL167C, strain pmr1, stronger effect = lower value 0.999 | locus YGL173C, strain kem1, stronger effect = lower value 1.01 | locus YGL227W, strain vid30, stronger effect = lower value 0.994 | locus YGL240W, strain doc1, stronger effect = lower value 0.99 | locus YGL248W, strain PDE1, stronger effect = lower value 1 | locus YGL253W, strain hxk2, stronger effect = lower value 0.997 | locus YGR078C, strain PAC10, stronger effect = lower value 0.995 | locus YGR135W, strain pre9, stronger effect = lower value 0.959 | locus YGR229C, strain SMI1, stronger effect = lower value 0.971 | locus YGR252W, strain gcn5, stronger effect = lower value 0.946 | locus YHR013C, strain ard1, stronger effect = lower value 0.983 | locus YHR027C, strain rpn1, stronger effect = lower value 1.02 | locus YHR030C, strain SLT2, stronger effect = lower value 0.996 | locus YHR079C, strain IRE1 (second series), stronger effect = lower value 0.986 | locus YHR079C, strain IRE1, stronger effect = lower value 0.994 | locus YHR094C, strain hxt1, stronger effect = lower value 0.984 | locus YHR129C, strain ARP1, stronger effect = lower value 1.01 | locus YHR142W, strain chs7, stronger effect = lower value 1 | locus YHR200W, strain rpn10, stronger effect = lower value 0.995 | locus YIL066C, strain RNR3, stronger effect = lower value 1.02 | locus YIL073C, strain SPO22, stronger effect = lower value 1.02 | locus YIL125W, strain kgd1, stronger effect = lower value 0.992 | locus YIR030C, strain dcg1, stronger effect = lower value 0.993 | locus YJL092W, strain hpr5, stronger effect = lower value 1.01 | locus YJL095W, strain BCK1 (second series), stronger effect = lower value 1.01 | locus YJL095W, strain BCK1, stronger effect = lower value 1 and 0.986 | locus YJL115W, strain asf1, stronger effect = lower value 0.994 | locus YJL129C, strain trk1, stronger effect = lower value 0.99 | locus YJL134W, strain LCB3, stronger effect = lower value 1 | locus YJL154C, strain vps35, stronger effect = lower value 0.996 | locus YJL164C, strain tpk1, stronger effect = lower value 1 | locus YJL166W, strain qcr8, stronger effect = lower value 1 | locus YJL168C, strain set2, stronger effect = lower value 0.994 | locus YJL187C, strain SWE1 (second series), stronger effect = lower value 1 | locus YJR043C, strain POL32, stronger effect = lower value 1.05 | locus YJR066W, strain TOR1, stronger effect = lower value 0.886 | locus YKL009W, strain mrt4, stronger effect = lower value 0.985 | locus YKL068W, stronger effect = lower value 0.997 | locus YKL085W, strain MDH1 (second series), stronger effect = lower value 0.99 | locus YKL085W, strain MDH1, stronger effect = lower value 0.99 | locus YKL160W, strain elf1, stronger effect = lower value 0.991 | locus YKR001C, strain vps1, stronger effect = lower value 0.978 | locus YKR026C, strain gcn3, stronger effect = lower value 0.995 | locus YKR091W, strain srl3, stronger effect = lower value 0.998 | locus YLL001W, strain dnm1, stronger effect = lower value 0.993 | locus YLL026W, stronger effect = lower value 0.989 | locus YLL041C, strain sdh2, stronger effect = lower value 0.989 | locus YLR027C, strain aat2, stronger effect = lower value 1.01 | locus YLR039C, strain RIC1, stronger effect = lower value 1.05 | locus YLR058C, strain SHM2, stronger effect = lower value 1 | locus YLR102C, strain apc9, stronger effect = lower value 0.99 | locus YLR113W, strain HOG1, stronger effect = lower value 1.04 | locus YLR221C, strain rsa3, stronger effect = lower value 1 | locus YLR258W, strain gsy2, stronger effect = lower value 1.01 | locus YLR262C, strain YPT6 (second series), stronger effect = lower value 1.01 | locus YLR262C, strain YPT6, stronger effect = lower value 1.03 | locus YLR268W, strain sec22, stronger effect = lower value 0.988 | locus YLR320W, strain mms22, stronger effect = lower value 0.992 | locus YLR342W, strain FKS1, stronger effect = lower value 0.994 | locus YLR357W, strain rsc2, stronger effect = lower value 0.984 | locus YLR370C, strain arc18, stronger effect = lower value 0.998 | locus YLR371W, strain rom2, stronger effect = lower value 1 | locus YLR384C, strain iki3, stronger effect = lower value 0.978 | locus YLR418C, strain cdc73, stronger effect = lower value 0.948 | locus YML016C, strain PPZ1, stronger effect = lower value 1.01 | locus YML032C, strain rad52, stronger effect = lower value 0.984 | locus YML120C, strain ndi1, stronger effect = lower value 1 | locus YML124C, strain tub3, stronger effect = lower value 0.985 | locus YMR058W, strain fet3, stronger effect = lower value 1.01 | locus YMR078C, strain ctf18, stronger effect = lower value 0.996 | locus YMR125W, strain sto1, stronger effect = lower value 1.02 | locus YMR129W, stronger effect = lower value 0.989 | locus YMR205C, strain PFK2, stronger effect = lower value 0.995 | locus YMR223W, strain ubp8, stronger effect = lower value 0.99 | locus YMR231W, strain pep5, stronger effect = lower value 1 | locus YMR263W, strain SAP30, stronger effect = lower value 0.998 | locus YMR307W, strain GAS1, stronger effect = lower value 1.08 | locus YNL067W, strain RPL9B, stronger effect = lower value 0.989 | locus YNL071W, strain lat1, stronger effect = lower value 1.01 | locus YNL153C, strain GIM3, stronger effect = lower value 1.01 | locus YNL183C, strain NPR1, stronger effect = lower value 0.935 | locus YNL209W, strain ssb2, stronger effect = lower value 0.994 | locus YNL233W, strain BNI4, stronger effect = lower value 0.991 | locus YNL248C, strain rpa49, stronger effect = lower value 0.975 | locus YNL250W, strain rad50, stronger effect = lower value 0.989 | locus YNL271C, strain bni1, stronger effect = lower value 1 | locus YNL298W, strain CLA4, stronger effect = lower value 0.985 | locus YNL307C, strain MCK1, stronger effect = lower value 0.98 | locus YNL322C, strain KRE1 (second series), stronger effect = lower value 0.971 | locus YNL322C, strain KRE1, stronger effect = lower value 1.01 | locus YNR049C, strain mso1, stronger effect = lower value 0.993 | locus YNR052C, strain pop2, stronger effect = lower value 0.991 | locus YOL012C, strain htz1 0.837 | locus YOL147C, strain pex11, stronger effect = lower value 0.983 | locus YOR001W, strain rrp6, stronger effect = lower value 1.01 | locus YOR061W, strain CKA2, stronger effect = lower value 1 | locus YOR069W, strain VPS5, stronger effect = lower value 1 | locus YOR070C, strain gyp1, stronger effect = lower value 0.993 | locus YOR080W, strain dia2, stronger effect = lower value 0.99 | locus YOR083W, strain WHI5, stronger effect = lower value 0.988 | locus YOR106W, strain vam3, stronger effect = lower value 1 | locus YOR136W, strain idh2, stronger effect = lower value 0.989 | locus YOR144C, strain elg1, stronger effect = lower value 0.991 | locus YOR184W, strain ser1, stronger effect = lower value 0.992 | locus YOR231W, strain MKK1, stronger effect = lower value 0.958 | locus YOR265W, strain rbl2, stronger effect = lower value 1.02 | locus YOR270C, strain vph1, stronger effect = lower value 0.965 | locus YOR290C, strain snf2, stronger effect = lower value 0.993 | locus YOR316C, strain cot1, stronger effect = lower value 0.989 | locus YPL051W, strain arl3, stronger effect = lower value 0.974 | locus YPL078C, strain atp4, stronger effect = lower value 0.988 | locus YPL106C, strain sse1, stronger effect = lower value 0.996 | locus YPL240C, strain hsp82, stronger effect = lower value 1 | locus YPL241C, strain CIN2, stronger effect = lower value 1 | locus YPL256C, strain CLN2, stronger effect = lower value 0.991 | locus YPR119W, strain clb2, stronger effect = lower value 0.994 | locus YPR141C, strain kar3, stronger effect = lower value 0.987 | locus YPR163C, strain tif3, stronger effect = lower value 0.98 | locus YPR167C, strain met16, stronger effect = lower value 0.979 | strain wtn01, stronger effect = lower value 0.995
